# The list is not random: actives were taken first. Their share in the collection is about 12%.
# L3MBTL1 block: inhibitors of human L3MBTL1 | Q9Y468 | AID 485360 | AlphaScreen L3MBTL1–H3K9me1 peptide binding | Potency, µM (series often up to 57.1 µM), most hits filed as inhibitors | actives 0.66% (n = 230,000); also: nearly all actives have a fitted effect of over 60% in size
# Target sequence (Q9Y468 whole entry, looked up): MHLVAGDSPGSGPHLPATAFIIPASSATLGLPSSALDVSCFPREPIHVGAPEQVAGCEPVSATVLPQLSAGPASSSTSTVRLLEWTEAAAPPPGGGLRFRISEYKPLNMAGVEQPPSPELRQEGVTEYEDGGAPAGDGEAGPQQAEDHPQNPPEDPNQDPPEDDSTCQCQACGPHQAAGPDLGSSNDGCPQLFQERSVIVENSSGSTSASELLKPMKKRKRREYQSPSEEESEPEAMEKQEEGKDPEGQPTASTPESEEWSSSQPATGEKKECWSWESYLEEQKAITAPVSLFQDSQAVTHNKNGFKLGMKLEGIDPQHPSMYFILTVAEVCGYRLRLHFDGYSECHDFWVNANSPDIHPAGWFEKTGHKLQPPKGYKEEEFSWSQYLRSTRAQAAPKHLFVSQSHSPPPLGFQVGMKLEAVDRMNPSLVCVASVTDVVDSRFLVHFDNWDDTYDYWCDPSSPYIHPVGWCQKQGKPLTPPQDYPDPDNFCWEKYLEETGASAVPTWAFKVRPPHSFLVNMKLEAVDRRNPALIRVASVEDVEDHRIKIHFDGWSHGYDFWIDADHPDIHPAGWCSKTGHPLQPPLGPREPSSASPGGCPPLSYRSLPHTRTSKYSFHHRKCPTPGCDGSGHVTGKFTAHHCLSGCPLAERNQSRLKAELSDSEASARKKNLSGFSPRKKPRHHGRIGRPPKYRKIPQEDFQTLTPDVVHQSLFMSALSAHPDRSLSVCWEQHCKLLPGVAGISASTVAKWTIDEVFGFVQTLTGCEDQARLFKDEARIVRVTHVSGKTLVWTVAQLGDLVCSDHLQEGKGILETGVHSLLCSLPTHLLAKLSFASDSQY
#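 Displacement of a biotinylated histone H3(1-15) peptide monomethylated at Lys9 (75 nM) from L3MBTL1 (50 nM) was measured by AlphaScreen after a 30 min room-temperature compound incubation; cefsulodin titration served as intraplate control.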
# BAZ2B block: blocks human BAZ2B; Q9UIF8; AlphaScreen BAZ2B-H3K14Ac peptide displacement; Potency, µM (top dose mostly 114 µM), hits mostly inhibitors; actives 4.4% (n = 360,000); AID 504333; also: nearly all actives have a fitted effect of over 60% in size
#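 BAZ2B (50 nM) with biotin-H3(5-23)K14Ac peptide (50 nM) in PBS pH 7.4, 0.01% Tween-20, preformed 30 min, then compound 30 min at room temperature; top concentration 110uM. AlphaScreen streptavidin donor/nickel chelate acceptor beads (10 ug/mL final), 20 min dark, signal read.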
# JMJD2A Tudor: blocks the human JMJD2A Tudor domain; O75164; AlphaScreen JMJD2A-Tudor / H3K4me3 peptide binding; actives 4.4% (n = 390,000); Potency, µM (series often up to 114 µM), actives largely listed as inhibitors; also: nearly all actives have a fitted effect of over 50% in size
# G9a block: inhibitors of human histone lysine methyltransferase G9a; G9a H3K9 monomethylation, AlphaScreen, 2 h; Potency, µM (highest dose often 102 µM), usual class: inhibitors; actives 8.8% (n = 350,000); AID 504332; also: nearly all actives have a fitted effect of over 75% in size
#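 Using a bead-based AlphaScreen, monomethylated H3K9 product from 2 h room-temperature reactions (G9a 20 nM, peptide 500 nM, SAM 20 uM) was detected with 0.5 ug/mL rabbit anti-H3K9me1 antibody.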
# Sfp inh: blocks B. subtilis Sfp PPTase activity | actives 3.5% (n = 310,000) | Potency, µM, most hits filed as inhibitors | Biochemical Sfp PPTase activity, qHTS | AID 1490;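 also: the enzyme is Sfp with the accession as filed and its product quenches rhodamine fluorescence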
#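 Fluorescence-quenching assay: 15 nM Sfp-PPTase preincubated 15 min at room temperature with compound, then 5 uM rhodamine-CoA and 12.5 uM BHQ-2-labelled YbbR peptide added. Fluorescence (ex 525/em 598 nm) read at start and after 30 min; difference gives rate.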
# HP1b binding inh: blocks HP1-beta chromodomain binding to methylated histone tails; P83916; AlphaScreen HP1-beta / biotin-H3K9me3 peptide binding; Potency, µM (top dose mostly 114 µM), most hits filed as inhibitors; actives 0.56% (n = 390,000); also: nearly all actives have a fitted effect of over 70% in size
#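 AlphaScreen: HP1-beta (50 nM) preformed 30 min with biotin-H3(1-18)K9me3 peptide (50 nM) in PBS pH 7.4, 0.01% Tween-20. Compound added for 30 min at RT, then streptavidin donor/nickel chelate acceptor beads (10 ug/mL) for 30 min.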
# Hits are given with their value; . = inactive; ? = inconclusive; / = no result shown; ! = not confirmed by another sample; [ ] = dose if it differs, or a comment. Calls follow the shape of the dose curve; as a rule, active = well fitted curve in the direction sought with a large enough effect; inconclusive = small, poorly fitted or top-dose-only effect, or another doubt; inactive = no such curve, though single readings can be large; an effect the other way counts as inactive or inconclusive.
SMILES,L3MBTL1 block,BAZ2B block,JMJD2A Tudor,G9a block,Sfp inh,HP1b binding inh
O=C(CCS(=O)(=O)c1ccccc1)Nc1nnc(C(F)(F)F)s1,/,?,.,40µM,.,.
CC(=O)C(Sc1ccc2nnc(-c3ccc(C)cc3)n2n1)C(C)=O,.,.,?,32µM,.,.
Cc1ccc2cc(C)c3nnc(SCC(=O)c4cccs4)n3c2c1C,.,.,?,35.5µM,.,.
CN(Cc1c(O)ccc2c1oc(=O)c1ccccc12)C1CCCCC1,/,5.6µM,4µM,?,?,?
CSc1ccc2c(c1)N(CCC1CCCCN1C)c1ccccc1S2 (stereo not given),.,31.6µM,50.1µM,17.8µM!,.,?
O=C1CC(C(F)(F)C(F)(F)C(F)(F)C(F)F)=Nc2ccccc2N1,.,.,.,.,.,.
O=C(NCCc1c[nH]c2ccccc12)c1ccccc1O,/,/,/,/,.,/
S=c1sscc1-c1ccccc1,/,/,31.6µM,/,/,20µM
CCC(=O)NC(=S)NNC(=O)c1ccc(NC(=O)c2ccccc2)cc1,/,.,?,7.08µM,.,.
COc1ccccc1-n1cnnc1SCC(=O)Nc1ncc(Cl)cc1Cl,.,.,50µM,.,.,.
COC(=O)[C@@]1(Cc2ccccc2)[C@H]2c3cc(C(=O)N(C)C)n(CCF)c3C[C@H]2CN1C(=O)c1ccccc1,/,/,/,/,.,/
COc1ccc(CNc2ccnc(-c3c(C)noc3C)n2)c(OC)c1,/,/,/,.[0.501 µM],?,/
O=C(COc1ccc(Br)cc1)N1CCN(S(=O)(=O)/C=C/c2ccccc2)CC1,.,.,.,.,.,.
O=C(Nc1nc(Nc2cc(F)cc(F)c2)nc(NC2CCCC2)n1)OCc1ccccc1,/,/,.,/,/,/
Clc1ccc2nc(-c3ccc(Br)s3)cn2c1,.,.,.,50.1µM,.,.
COc1ccc2[nH]c3c(=O)n(CCCCC(=O)NCCN4CCCC4)c(=S)[nH]c3c2c1,/,.,5.6µM,?,79µM,?
O=C(CN1CCN(Cc2cccc(F)c2)CC1)NCc1ccccc1,.,.,.,.,.,.
Cc1[nH]n(-c2ccccc2)c(=O)c1C(C[N+](=O)[O-])c1ccc(F)cc1 (stereo not given),.,?,.,45µM,.,.
CCCn1c(N)c(N(CCOC)C(=O)CSCC(=O)Nc2cccc(C)c2)c(=O)[nH]c1=O,.,.,.,50.1µM,/,.
Cc1noc(C)c1NC(=O)N(C)C[C@@H]1Oc2ccc(NS(=O)(=O)c3c(C)noc3C)cc2C(=O)N([C@H](C)CO)C[C@H]1C,.,/,.,/,/,.
COC(=O)C[C@H]1c2ccccc2[C@H]2C(=C[C@@H](C)[C@H]3C(=O)N(O)C(=O)[C@H]32)N1C(=O)OC,/,/,/,/,.,/
CN[C@@H]1[C@H](O[C@H]2[C@@H](O[C@@H]3[C@@H](O)[C@@H](O)[C@@H](N=C(N)N)[C@@H](O)[C@@H]3N=C(N)N)O[C@@H](C)[C@]2(O)CO)O[C@H](CO)[C@@H](O)[C@@H]1O,/,/,/,.[21.5 µM],.,/
C/C(=N\NC(=O)Cc1ccccc1)c1ccc(Cl)s1,/,.,.,/,.,.
COc1ccccc1OCC(=O)NCc1ccco1,.,.,.,56µM,.,.
Cc1ccccc1CNc1nc(N(C)C)nc2c1cnn2C,/,.,.,.[12.7 µM],/,.
SMILES,L3MBTL1 block,BAZ2B block,JMJD2A Tudor,G9a block,Sfp inh,HP1b binding inh
CC(=O)OC1C=C[C@]2(C)C(CC(OC(C)=O)[C@@]3(C)C4=CC(=O)OC(c5ccoc5)[C@]4(C)CCC23)C1(C)C (stereo not given in full),/,/,/,.[2.33 µM],.,/
CCOC(=O)c1c(NC(=O)CSc2cccc[n+]2[O-])sc(C(=O)Nc2ccccc2)c1C,.,.,.,44.7µM,?,.
COc1ccc(NC2CCCN(C(=O)CCN3CCOCC3)C2)cc1 (stereo not given),/,.,.,?,.,.
COc1ccc(NC(c2ccccc2)c2ccncc2)cc1 (stereo not given),/,71µM,45µM,7.1µM,?,.
Cc1ccc(N(Cc2cc(=O)[nH]c3ccccc23)C(=O)C(C)C)cc1,.,.,.[11.4 µM],50µM,.,.
Clc1ccc(-c2nnn3c2nc(NC2CCCCC2)c2ccccc23)cc1,/,.,.,.,/,.
O=S(=O)(c1cccc2nsnc12)N1CCc2ccccc21,.,71µM,?,?,.,.
NC(=O)C[C@@H]1N[C@]2(C(=O)Nc3ccccc32)[C@@H]2C(=O)N(c3cc(C(F)(F)F)ccc3Cl)C(=O)[C@H]12,.,.,.,50µM,.,.
O=C(Nc1ccc(-c2csc(-c3ccccc3)n2)cc1)c1ccccc1Cl,.,.,.,.,.,.
COc1cc(/C=C/C(=O)Nc2nnc(CC(C)(C)C)s2)cc(OC)c1OC,.,.,?,2.2µM,45µM,?
